# From publication PMC7862700, “An all-to-all approach to the identification of sequence-specific readers for epigenetic DNA modifications on cytosine”
# Experiments:
# Assay in all cases: DAPPL (digital affinity profiling via proximity ligation, sequencing); 10 mM Tris-HCl pH 7.5, 50 mM NaCl, 1 mM DTT, 4% glycerol, room temperature, 30 min; GST-TFs on glutathione beads, 16-mer random dsDNA library, 0.1% formaldehyde crosslink after washing; high values mean tight binding
# FEV = target: T1, FEV (Homo sapiens, UniProt Q99581 1-238); details: protein: recombinant; tags: N-terminal GST; dsDNA, one strand shown
# T1 sequence: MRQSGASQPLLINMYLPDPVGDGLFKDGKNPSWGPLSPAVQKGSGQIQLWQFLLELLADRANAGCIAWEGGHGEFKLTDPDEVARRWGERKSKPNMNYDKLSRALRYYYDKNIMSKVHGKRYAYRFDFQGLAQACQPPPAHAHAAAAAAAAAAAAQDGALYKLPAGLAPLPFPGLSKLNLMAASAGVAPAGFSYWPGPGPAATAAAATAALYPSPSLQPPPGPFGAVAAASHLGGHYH
# Method in brief: (§1)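 In yeast, human transcription factors were expressed with a GST fusion, then pulled down on glutathione beads and given DNA barcodes. Pooled with a tag-only sample, they were exposed to 200 nmole of a 16-mer random double-stranded DNA library (Tris/NaCl/DTT/glycerol buffer, room temperature, 30 min), washed, crosslinked with 0.1% formaldehyde, proximity-ligated using BsaI/T4 ligase for 1 h at 37 °C, PCR-amplified and read on an Illumina NextSeq500. Each hexamer's frequency of reads for a factor, divided by the matching frequency for the tag-only sample, gives the binding signal.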
# ETV5 = ETV5 (Homo sapiens, UniProt P41161 1-510); details: protein: recombinant; tags: N-terminal GST; dsDNA, one strand shown
# Sequence of ETV5 (P41161 whole entry): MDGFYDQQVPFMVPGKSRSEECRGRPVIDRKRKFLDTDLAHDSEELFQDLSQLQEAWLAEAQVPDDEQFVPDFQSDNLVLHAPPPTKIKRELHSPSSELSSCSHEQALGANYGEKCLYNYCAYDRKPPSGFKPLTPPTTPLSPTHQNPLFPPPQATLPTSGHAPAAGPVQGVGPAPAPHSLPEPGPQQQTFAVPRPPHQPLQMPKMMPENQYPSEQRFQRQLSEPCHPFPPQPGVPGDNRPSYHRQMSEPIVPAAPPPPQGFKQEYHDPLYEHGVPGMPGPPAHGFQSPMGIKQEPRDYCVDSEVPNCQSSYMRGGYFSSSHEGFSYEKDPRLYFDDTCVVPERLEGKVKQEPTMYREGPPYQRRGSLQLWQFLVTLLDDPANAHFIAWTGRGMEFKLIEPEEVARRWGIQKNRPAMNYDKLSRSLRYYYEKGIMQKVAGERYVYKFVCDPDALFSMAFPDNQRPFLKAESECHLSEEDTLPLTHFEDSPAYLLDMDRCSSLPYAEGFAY
# Method in brief: as §1
# HSF1 = HSF1 (Homo sapiens, UniProt Q00613 1-529); details: protein: recombinant; tags: N-terminal GST; chain copies: 3; dsDNA, one strand shown
# Sequence of HSF1 (Q00613 whole entry): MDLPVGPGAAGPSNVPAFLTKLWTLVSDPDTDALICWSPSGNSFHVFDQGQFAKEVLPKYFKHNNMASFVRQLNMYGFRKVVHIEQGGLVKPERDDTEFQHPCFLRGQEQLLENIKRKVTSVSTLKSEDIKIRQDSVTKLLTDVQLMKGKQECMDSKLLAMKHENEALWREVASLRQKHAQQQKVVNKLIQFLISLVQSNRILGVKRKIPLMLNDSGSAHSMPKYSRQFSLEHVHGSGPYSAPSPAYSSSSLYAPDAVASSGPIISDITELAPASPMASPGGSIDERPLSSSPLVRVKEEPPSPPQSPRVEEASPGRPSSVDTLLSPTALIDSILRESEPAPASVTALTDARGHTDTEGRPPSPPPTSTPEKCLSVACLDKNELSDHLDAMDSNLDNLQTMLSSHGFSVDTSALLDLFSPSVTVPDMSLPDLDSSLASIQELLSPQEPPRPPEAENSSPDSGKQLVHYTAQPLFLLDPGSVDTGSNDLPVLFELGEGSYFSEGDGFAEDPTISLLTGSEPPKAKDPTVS
# Method in brief: as §1
# SPIC = target: T2, SPIC (Homo sapiens, UniProt Q8N5J4 1-248); details: protein: recombinant; tags: N-terminal GST; dsDNA, one strand shown
# T2 sequence: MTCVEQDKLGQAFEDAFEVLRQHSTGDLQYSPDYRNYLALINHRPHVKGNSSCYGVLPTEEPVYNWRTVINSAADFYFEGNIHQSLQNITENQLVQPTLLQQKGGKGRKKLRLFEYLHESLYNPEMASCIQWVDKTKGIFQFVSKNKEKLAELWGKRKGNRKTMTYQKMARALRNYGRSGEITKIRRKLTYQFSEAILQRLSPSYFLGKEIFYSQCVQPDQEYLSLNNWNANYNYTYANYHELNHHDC
# Method in brief: as §1
# ELF4 = ELF4 (Homo sapiens, UniProt Q99607 1-663); details: protein: recombinant; tags: N-terminal GST; dsDNA, one strand shown
# Sequence of ELF4 (Q99607 whole entry): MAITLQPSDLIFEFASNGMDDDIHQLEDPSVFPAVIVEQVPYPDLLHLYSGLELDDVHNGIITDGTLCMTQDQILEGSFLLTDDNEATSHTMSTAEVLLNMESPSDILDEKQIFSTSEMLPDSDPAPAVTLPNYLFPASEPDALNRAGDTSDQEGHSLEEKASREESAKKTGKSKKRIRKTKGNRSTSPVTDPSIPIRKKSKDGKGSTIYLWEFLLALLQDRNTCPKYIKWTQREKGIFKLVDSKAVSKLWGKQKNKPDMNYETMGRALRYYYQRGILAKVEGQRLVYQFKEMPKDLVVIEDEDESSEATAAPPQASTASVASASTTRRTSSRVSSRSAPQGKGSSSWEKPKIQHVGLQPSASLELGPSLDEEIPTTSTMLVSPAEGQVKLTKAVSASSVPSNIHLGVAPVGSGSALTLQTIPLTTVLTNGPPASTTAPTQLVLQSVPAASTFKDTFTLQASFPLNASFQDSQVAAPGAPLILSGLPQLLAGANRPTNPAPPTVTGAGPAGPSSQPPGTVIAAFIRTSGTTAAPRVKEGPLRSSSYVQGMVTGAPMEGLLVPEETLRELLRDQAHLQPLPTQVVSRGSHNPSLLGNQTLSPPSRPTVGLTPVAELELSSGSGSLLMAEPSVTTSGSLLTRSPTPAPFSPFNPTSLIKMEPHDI
# Method in brief: as §1
# ELK4 = target: T3, ELK4 (Homo sapiens, UniProt P28324-2 1-405); details: protein: recombinant; tags: N-terminal GST; dsDNA, one strand shown
# T3 sequence: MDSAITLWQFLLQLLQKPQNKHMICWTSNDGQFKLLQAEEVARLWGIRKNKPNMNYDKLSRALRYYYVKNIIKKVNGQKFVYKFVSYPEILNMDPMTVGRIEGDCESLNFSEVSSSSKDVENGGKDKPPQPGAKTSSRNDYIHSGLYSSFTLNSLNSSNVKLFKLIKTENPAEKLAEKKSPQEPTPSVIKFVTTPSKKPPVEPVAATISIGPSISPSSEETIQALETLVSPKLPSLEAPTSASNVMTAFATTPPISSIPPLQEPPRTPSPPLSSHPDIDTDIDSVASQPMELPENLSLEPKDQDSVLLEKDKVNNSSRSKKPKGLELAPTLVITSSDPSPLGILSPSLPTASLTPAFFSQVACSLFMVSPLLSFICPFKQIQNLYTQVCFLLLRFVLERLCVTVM
# Method in brief: as §1
# ETV2 = target: T4, ETV2 (Homo sapiens, UniProt O00321 1-342); details: protein: recombinant; tags: N-terminal GST; dsDNA, one strand shown
# T4 sequence: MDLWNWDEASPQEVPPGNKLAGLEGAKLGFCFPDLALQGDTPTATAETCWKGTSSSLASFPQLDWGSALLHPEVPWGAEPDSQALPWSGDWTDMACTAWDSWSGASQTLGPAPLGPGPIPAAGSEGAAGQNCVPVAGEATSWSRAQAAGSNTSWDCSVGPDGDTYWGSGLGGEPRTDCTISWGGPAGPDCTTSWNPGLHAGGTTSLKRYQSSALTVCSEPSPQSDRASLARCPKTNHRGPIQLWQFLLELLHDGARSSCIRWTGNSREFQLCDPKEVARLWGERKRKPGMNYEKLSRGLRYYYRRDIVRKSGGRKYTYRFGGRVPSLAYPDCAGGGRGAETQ
# Method in brief: as §1
# ELF3 = target: T5, ELF3 (Homo sapiens, UniProt P78545 1-371); details: protein: recombinant; tags: N-terminal GST; dsDNA, one strand shown
# T5 sequence: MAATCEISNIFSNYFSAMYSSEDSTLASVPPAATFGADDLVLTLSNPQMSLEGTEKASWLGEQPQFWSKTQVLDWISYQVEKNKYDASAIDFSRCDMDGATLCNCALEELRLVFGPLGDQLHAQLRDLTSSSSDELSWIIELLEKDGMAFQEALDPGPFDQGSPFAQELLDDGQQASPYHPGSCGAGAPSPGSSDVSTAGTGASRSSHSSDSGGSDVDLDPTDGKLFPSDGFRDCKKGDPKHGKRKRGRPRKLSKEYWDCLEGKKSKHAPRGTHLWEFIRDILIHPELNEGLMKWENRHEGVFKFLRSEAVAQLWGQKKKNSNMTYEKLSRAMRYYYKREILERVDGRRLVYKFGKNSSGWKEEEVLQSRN
# Method in brief: as §1
# CRX = CRX (Homo sapiens, UniProt O43186 1-299); details: protein: recombinant; tags: N-terminal GST; dsDNA, one strand shown
# Sequence of CRX (O43186 whole entry): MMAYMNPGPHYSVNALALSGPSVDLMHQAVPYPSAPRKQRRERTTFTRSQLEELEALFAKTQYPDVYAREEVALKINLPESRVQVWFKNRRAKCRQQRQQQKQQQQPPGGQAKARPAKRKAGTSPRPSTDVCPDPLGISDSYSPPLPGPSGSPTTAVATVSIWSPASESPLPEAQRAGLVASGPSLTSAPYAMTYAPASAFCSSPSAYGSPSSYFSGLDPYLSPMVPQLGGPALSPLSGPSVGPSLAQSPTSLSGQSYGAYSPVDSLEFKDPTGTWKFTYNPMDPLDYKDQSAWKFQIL
# Method in brief: as §1
# ETV1 = ETV1 (Homo sapiens, UniProt P50549 1-477); details: protein: recombinant; tags: N-terminal GST; dsDNA, one strand shown
# Sequence of ETV1 (P50549 whole entry): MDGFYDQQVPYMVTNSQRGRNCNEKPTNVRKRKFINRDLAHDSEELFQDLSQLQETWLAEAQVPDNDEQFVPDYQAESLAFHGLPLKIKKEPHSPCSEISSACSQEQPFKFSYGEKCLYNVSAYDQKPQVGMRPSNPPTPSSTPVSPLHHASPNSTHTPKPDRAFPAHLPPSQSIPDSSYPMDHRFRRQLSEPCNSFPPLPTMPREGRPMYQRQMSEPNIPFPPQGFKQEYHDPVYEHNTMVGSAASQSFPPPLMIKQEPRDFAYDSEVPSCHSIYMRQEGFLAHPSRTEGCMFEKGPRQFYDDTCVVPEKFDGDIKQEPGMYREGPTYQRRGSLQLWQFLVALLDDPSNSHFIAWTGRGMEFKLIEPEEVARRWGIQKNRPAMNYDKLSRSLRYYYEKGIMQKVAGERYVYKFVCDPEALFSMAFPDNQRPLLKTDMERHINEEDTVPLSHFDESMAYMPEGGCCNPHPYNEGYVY
# Method in brief: as §1
# ERF = target: T6, ERF (Homo sapiens, UniProt P50548 1-548); details: protein: recombinant; tags: N-terminal GST; dsDNA, one strand shown
# T6 sequence: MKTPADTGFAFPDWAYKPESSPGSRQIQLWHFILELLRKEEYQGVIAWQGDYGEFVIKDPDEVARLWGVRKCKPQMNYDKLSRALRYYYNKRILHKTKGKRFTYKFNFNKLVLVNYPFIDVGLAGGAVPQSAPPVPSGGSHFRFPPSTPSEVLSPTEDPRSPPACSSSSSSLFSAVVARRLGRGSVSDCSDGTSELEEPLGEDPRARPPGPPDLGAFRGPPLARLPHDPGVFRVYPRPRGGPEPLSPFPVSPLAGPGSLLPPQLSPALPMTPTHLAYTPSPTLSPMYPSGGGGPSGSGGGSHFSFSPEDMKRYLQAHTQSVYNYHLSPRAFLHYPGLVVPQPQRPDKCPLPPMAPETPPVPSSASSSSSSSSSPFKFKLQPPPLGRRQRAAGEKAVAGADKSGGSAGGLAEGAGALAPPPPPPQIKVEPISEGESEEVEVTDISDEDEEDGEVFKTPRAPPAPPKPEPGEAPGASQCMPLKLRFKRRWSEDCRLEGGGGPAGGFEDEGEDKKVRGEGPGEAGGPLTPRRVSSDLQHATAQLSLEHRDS
# Method in brief: as §1
# ETV3L = target: T7, ETV3L (Homo sapiens, UniProt Q6ZN32 1-361); details: protein: recombinant; tags: N-terminal GST; dsDNA, one strand shown
# T7 sequence: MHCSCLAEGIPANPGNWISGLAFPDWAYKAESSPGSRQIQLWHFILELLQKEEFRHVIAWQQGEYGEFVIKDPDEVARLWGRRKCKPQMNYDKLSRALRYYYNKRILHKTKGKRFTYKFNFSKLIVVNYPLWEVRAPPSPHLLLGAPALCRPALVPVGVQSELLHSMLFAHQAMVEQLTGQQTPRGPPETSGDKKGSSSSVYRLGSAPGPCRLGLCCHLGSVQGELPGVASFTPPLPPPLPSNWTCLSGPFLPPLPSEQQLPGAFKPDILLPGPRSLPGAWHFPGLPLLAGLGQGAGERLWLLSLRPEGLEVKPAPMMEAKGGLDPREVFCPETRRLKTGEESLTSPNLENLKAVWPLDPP
# Method in brief: as §1
# ETS2 = target: T8, ETS2 (Homo sapiens, UniProt P15036 1-469); details: protein: recombinant; tags: N-terminal GST; dsDNA, one strand shown
# T8 sequence: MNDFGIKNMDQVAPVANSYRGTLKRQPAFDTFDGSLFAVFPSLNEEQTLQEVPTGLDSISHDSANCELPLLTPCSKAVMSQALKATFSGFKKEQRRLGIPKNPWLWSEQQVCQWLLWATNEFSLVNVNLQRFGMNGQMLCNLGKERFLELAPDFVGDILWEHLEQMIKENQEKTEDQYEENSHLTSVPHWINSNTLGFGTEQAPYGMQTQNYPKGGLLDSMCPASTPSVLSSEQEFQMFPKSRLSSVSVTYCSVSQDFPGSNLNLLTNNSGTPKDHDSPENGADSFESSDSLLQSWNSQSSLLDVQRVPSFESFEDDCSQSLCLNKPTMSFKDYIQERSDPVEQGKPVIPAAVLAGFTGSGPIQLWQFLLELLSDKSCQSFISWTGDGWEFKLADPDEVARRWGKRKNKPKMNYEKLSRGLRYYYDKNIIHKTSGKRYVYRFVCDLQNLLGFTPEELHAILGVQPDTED
# Method in brief: as §1
# SPDEF = target: T9, SPDEF (Homo sapiens, UniProt O95238 1-335); details: protein: recombinant; tags: N-terminal GST; dsDNA, one strand shown
# T9 sequence: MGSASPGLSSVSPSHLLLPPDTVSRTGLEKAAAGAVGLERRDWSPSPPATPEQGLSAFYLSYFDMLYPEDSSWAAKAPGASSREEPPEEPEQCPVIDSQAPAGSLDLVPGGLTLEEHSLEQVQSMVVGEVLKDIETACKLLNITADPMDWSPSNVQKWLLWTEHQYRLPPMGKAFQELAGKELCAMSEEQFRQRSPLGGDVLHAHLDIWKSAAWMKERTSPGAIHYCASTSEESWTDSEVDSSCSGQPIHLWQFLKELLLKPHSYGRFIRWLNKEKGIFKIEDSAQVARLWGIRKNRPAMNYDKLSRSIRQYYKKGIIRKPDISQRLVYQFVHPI
# Method in brief: as §1
# ETV7 = target: T10, ETV7 (Homo sapiens, UniProt Q9Y603 1-341); details: protein: recombinant; tags: N-terminal GST; dsDNA, one strand shown
# T10 sequence: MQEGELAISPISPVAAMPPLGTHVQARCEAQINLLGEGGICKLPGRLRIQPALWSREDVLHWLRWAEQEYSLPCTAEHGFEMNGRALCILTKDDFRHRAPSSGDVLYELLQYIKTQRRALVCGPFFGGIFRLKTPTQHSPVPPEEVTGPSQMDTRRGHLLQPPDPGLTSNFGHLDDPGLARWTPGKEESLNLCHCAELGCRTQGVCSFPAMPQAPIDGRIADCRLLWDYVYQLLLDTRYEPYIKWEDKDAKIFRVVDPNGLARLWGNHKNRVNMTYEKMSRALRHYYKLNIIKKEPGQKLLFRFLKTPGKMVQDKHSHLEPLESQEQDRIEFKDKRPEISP
# Method in brief: as §1
# ELF5 = target: T11, ELF5 (Homo sapiens, UniProt Q9UKW6-2 1-255); details: protein: recombinant; tags: N-terminal GST; dsDNA, one strand shown
# T11 sequence: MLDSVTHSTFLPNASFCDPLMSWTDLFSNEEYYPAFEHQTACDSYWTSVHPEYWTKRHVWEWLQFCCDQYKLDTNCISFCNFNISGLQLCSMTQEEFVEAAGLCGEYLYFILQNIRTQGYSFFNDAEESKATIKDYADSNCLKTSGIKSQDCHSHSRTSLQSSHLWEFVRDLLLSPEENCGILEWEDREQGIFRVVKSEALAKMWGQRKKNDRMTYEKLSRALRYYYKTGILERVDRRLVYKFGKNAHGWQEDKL
# Method in brief: as §1
# ETV3 = target: T12, ETV3 (Homo sapiens, UniProt P41162-2 1-143); details: protein: recombinant; tags: N-terminal GST; dsDNA, one strand shown
# T12 sequence: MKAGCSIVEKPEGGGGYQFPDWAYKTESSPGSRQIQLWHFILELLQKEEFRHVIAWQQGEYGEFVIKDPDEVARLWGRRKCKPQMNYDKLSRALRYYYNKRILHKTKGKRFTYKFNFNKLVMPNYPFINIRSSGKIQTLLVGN
# Method in brief: as §1
# ETV6 = ETV6 (Homo sapiens, UniProt P41212 1-452); details: protein: recombinant; tags: N-terminal GST; dsDNA, one strand shown
# Sequence of ETV6 (P41212 whole entry): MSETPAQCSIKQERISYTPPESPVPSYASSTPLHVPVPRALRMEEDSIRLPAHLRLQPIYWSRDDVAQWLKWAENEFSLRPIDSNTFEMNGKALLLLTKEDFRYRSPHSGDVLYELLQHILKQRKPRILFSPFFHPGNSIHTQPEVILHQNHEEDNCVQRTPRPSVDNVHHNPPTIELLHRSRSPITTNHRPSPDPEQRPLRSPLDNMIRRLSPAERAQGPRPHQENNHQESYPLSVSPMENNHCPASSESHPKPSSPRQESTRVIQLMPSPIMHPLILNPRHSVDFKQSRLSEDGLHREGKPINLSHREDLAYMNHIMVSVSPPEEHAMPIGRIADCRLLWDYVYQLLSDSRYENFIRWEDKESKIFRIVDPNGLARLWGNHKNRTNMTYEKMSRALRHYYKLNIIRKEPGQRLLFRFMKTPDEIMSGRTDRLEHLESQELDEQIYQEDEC
# Method in brief: as §1
sequence,measurement,setting,value
ATCTGC,binding signal,FEV,"1.41 fold enrichment (6-mer frequency, TF over GST control)"
same,binding signal,ETV5,"1.46 fold enrichment (6-mer frequency, TF over GST control)"
same,binding signal,HSF1,"1.44 fold enrichment (6-mer frequency, TF over GST control)"
same,binding signal,SPIC,"1.46 fold enrichment (6-mer frequency, TF over GST control)"
same,binding signal,ELF4,"1.44 fold enrichment (6-mer frequency, TF over GST control)"
same,binding signal,ELK4,"1.5 fold enrichment (6-mer frequency, TF over GST control)"
same,binding signal,ETV2,"1.44 fold enrichment (6-mer frequency, TF over GST control)"
same,binding signal,ELF3,"1.14 fold enrichment (6-mer frequency, TF over GST control)"
same,binding signal,CRX,"1.67 fold enrichment (6-mer frequency, TF over GST control)"
same,binding signal,ETV1,"1.36 fold enrichment (6-mer frequency, TF over GST control)"
same,binding signal,ERF,"1.31 fold enrichment (6-mer frequency, TF over GST control)"
same,binding signal,ETV3L,"1.4 fold enrichment (6-mer frequency, TF over GST control)"
same,binding signal,ETS2,"1.37 fold enrichment (6-mer frequency, TF over GST control)"
same,binding signal,SPDEF,"1.36 fold enrichment (6-mer frequency, TF over GST control)"
same,binding signal,ETV7,"1.38 fold enrichment (6-mer frequency, TF over GST control)"
same,binding signal,ELF5,"1.31 fold enrichment (6-mer frequency, TF over GST control)"
same,binding signal,ETV3,"1.36 fold enrichment (6-mer frequency, TF over GST control)"
same,binding signal,ETV6,"1.29 fold enrichment (6-mer frequency, TF over GST control)"
